Reference: PubChem BioAssay (EPA / NIEHS)
The source made the active and inactive calls. How the source made its calls: active means hit-call score of the fitted dose curve at least 0.9, where 1 is the maximum; inactive means score below 0.9.

Tests used:
[1] = read-out: Macrophage colony-stimulating factor (MCSF), CSF1 (gene 1435); assay: BSK_hDFCGF_MCSF: BioMAP Diversity Plus: hDFCGF Assay for Macrophage colony-stimulating factor (MCSF) Biomarker Activity (AID 2283060); settings: primary human foreskin fibroblasts; actives raise or lower the signal
Outline: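 fibroblasts (human foreskin, primary), 24 h post-dose; M-CSF by ELISA; bidirectional fit, DMSO = baseline.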

[2] = BSK_hDFCGF_SRB: Viability Assessment in the BioMAP Diversity Plus: hDFCGF Assay (AID 2283061); settings: primary human foreskin fibroblasts;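 further: cells exposed to compound for 24 h before the read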
Outline: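 SRB-based viability read on primary human skin fibroblasts at 24 h: TCA fixation, 0.1% dye, 560 nm. Gain or loss of signal is fitted against the DMSO negative control.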

[3] = read-out: TIMP metallopeptidase inhibitor 1 (TIMP1), TIMP1 (gene 7076); assay: BSK_hDFCGF_TIMP1: BioMAP Diversity Plus: hDFCGF Assay for TIMP metallopeptidase inhibitor 1 (TIMP1) Biomarker Activity (AID 2283062); settings: primary human foreskin fibroblasts; actives raise or lower the signal
Outline: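 Bidirectional curve fitting against DMSO baseline yielded this endpoint, based on ELISA detection of TIMP-1 in primary human foreskin fibroblasts exposed to compound for 24 h.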

[4] = read-out: Monokine induced gamma interferon (MIG), CXCL9 (gene 4283); assay: BSK_hDFCGF_MIG: BioMAP Diversity Plus: hDFCGF Assay for Monokine induced gamma interferon (MIG) Biomarker Activity (AID 2283063); settings: primary human foreskin fibroblasts; actives raise or lower the signal
Outline: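 Endpoint derived by bidirectional fitting relative to DMSO; MIG quantified via ELISA in primary human foreskin fibroblasts harvested 24 h after dosing.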

[5] = read-out: Matrix Metallopeptidase 1 (MMP1), MMP1 (gene 4312); assay: BSK_hDFCGF_MMP1: BioMAP Diversity Plus: hDFCGF Assay for Matrix Metallopeptidase 1 (MMP1) Biomarker Activity (AID 2283064); settings: primary human foreskin fibroblasts; actives raise or lower the signal
Outline: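 Primary human foreskin fibroblasts exposed to chemicals for 24 h; MMP1 measured by ELISA. Cytotoxicity tracked by SRB staining in parallel cultures; bidirectional fit relative to DMSO.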

[6] = read-out: Vascular cell adhesion molecule 1 (VCAM1), VCAM1 (gene 7412); assay: BSK_hDFCGF_VCAM1: BioMAP Diversity Plus: hDFCGF Assay for Vascular cell adhesion molecule 1 (VCAM1) Biomarker Activity (AID 2283065); settings: primary human foreskin fibroblasts; actives raise or lower the signal;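 on AC50: VCAM-1 protein level quantified by ELISA after 24 h chemical exposure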
Outline: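 Measured after 24 h chemical treatment of primary human skin fibroblasts, VCAM-1 was detected by ELISA and concentration-response analysed in both directions versus DMSO vehicle.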

[7] = read-out: Plasminogen activator inhibitor-1 (PAI1), SERPINE1 (gene 5054); assay: BSK_hDFCGF_PAI1: BioMAP Diversity Plus: hDFCGF Assay for Plasminogen activator inhibitor-1 (PAI1) Biomarker Activity (AID 2283066); settings: primary human foreskin fibroblasts; actives raise or lower the signal
Outline: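 Human foreskin fibroblast primary cells, 24 h chemical exposure; PAI-1 measured by ELISA. Bidirectional fitting relative to DMSO; parallel cultures stained with SRB for total protein to flag overt cytotoxicity.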

[8] = read-out: Intercellular Adhesion Molecule 1 (ICAM1), ICAM1 (gene 3383); assay: BSK_KF3CT_ICAM1: BioMAP Diversity Plus: KF3CT Assay for Intercellular Adhesion Molecule 1 (ICAM1) Biomarker Activity (AID 2283067); settings: primary human keratinocytes with fibroblasts; actives raise or lower the signal
Outline: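 Bidirectional curve fitting against a DMSO baseline was applied to ICAM-1 ELISA signal from primary human skin co-cultures harvested 24 h after treatment, with SRB staining of parallel wells for overt cytotoxicity.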

[9] = read-out: Interferon-gamma inducible Protein 10 (IP10), CXCL10 (gene 3627); assay: BSK_KF3CT_IP10: BioMAP Diversity Plus: KF3CT Assay for Interferon-gamma inducible Protein 10 (IP10) Biomarker Activity (AID 2283068); settings: primary human keratinocytes with fibroblasts; actives raise or lower the signal
Outline: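 In a primary skin co-culture of keratinocytes and fibroblasts, IP-10 is quantified by ELISA at 24 h after dosing. SRB staining of parallel wells monitors overt toxicity. Curves are fitted both directions against DMSO.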

[10] = BSK_KF3CT_SRB: Viability Assessment in the BioMAP Diversity Plus: KF3CT Assay (AID 2283069); settings: primary human keratinocytes with fibroblasts;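 further: total protein by sulforhodamine B staining as a cytotoxicity measure; read 24 h after compound addition; fitted for both signal gain and loss against DMSO baseline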
Outline: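 Human keratinocyte and foreskin fibroblast co-culture exposed to chemical for 24 h. Total protein measured in parallel cultures by 0.1% sulforhodamine B staining after 10% TCA fixation, read at 560 nm; bidirectional fit relative to DMSO.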

[11] = read-out: Interleukin-1 alpha (IL1a), IL1A (gene 3552); assay: BSK_KF3CT_IL1a: BioMAP Diversity Plus: KF3CT Assay for Interleukin-1 alpha (IL1a) Biomarker Activity (AID 2283070); settings: primary human keratinocytes with fibroblasts; actives raise or lower the signal
Outline: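 Primary human keratinocyte plus foreskin fibroblast co-culture, dosed and measured at 24 h in 96-well plates. IL-1a level quantified by ELISA; bidirectional fit relative to DMSO.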

[12] = read-out: TIMP metallopeptidase inhibitor 2 (TIMP2), TIMP2 (gene 7077); assay: BSK_KF3CT_TIMP2: BioMAP Diversity Plus: KF3CT Assay for TIMP metallopeptidase inhibitor 2 (TIMP2) Biomarker Activity (AID 2283071); settings: primary human keratinocytes with fibroblasts; actives raise or lower the signal
Outline: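 Co-culture of human primary keratinocytes and foreskin fibroblasts, measured 24 h after chemical dosing. TIMP-2 quantified by ELISA and fitted in both directions relative to DMSO. Cytotoxicity checked in parallel cultures by SRB total-protein staining.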

[13] = read-out: C-C motif chemokine 2 (Homo sapiens) (UniProt P13500); assay: BSK_KF3CT_MCP1: BioMAP Diversity Plus: KF3CT Assay for Monocyte Chemoattractant Protein 1 (MCP1/CCL2) Biomarker Activity (AID 2283073); settings: primary human keratinocytes with fibroblasts; actives raise or lower the signal
Outline: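 Biomarker MCP-1 is measured by ELISA in primary human keratinocytes co-cultured with foreskin fibroblasts, 24 h after chemical treatment; DMSO serves as the negative control and activity baseline.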

[14] = read-out: Matrix Metallopeptidase 9 (MMP9), MMP9 (gene 4318); assay: BSK_KF3CT_MMP9: BioMAP Diversity Plus: KF3CT Assay for Matrix Metallopeptidase 9 (MMP9) Biomarker Activity (AID 2283074); settings: primary human keratinocytes with fibroblasts; actives raise or lower the signal;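 on AC50: MMP9 protein level quantified by ELISA in the co-culture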
Outline: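 Human keratinocyte and foreskin fibroblast co-culture exposed to chemicals for 24 h; MMP9 biomarker measured by ELISA, bidirectional fitting relative to DMSO; cytotoxicity tracked by SRB total protein staining in parallel cultures.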

[15] = read-out: urokinase plasminogen activator (uPA), PLAU (gene 5328); assay: BSK_KF3CT_uPA: BioMAP Diversity Plus: KF3CT Assay for urokinase plasminogen activator (uPA) Biomarker Activity (AID 2283075); settings: primary human keratinocytes with fibroblasts; actives raise or lower the signal
Outline: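 Primary human keratinocyte/foreskin fibroblast co-culture exposed to chemical; uPA measured by ELISA at 24 h. Bidirectional fit versus DMSO, with parallel SRB total-protein staining for cytotoxicity.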

[16] = read-out: CD40, CD40 (gene 958); assay: BSK_LPS_CD40: BioMAP Diversity Plus: LPS Assay for CD40 Biomarker Activity (AID 2283076); settings: primary human HUVEC with PBMC; actives raise or lower the signal
Outline: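 Using a multiplexed primary human co-culture (umbilical vein endothelium plus PBMC), CD40 was read by ELISA 24 h after dosing, with cytotoxicity tracked by sulforhodamine B staining of parallel cultures and activity fitted bidirectionally versus DMSO.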

[17] = read-out: E-selectin (Homo sapiens) (UniProt P16581); assay: BSK_LPS_Eselectin: BioMAP Diversity Plus: LPS Assay for Eselectin Biomarker Activity (AID 2283077); settings: primary human HUVEC with PBMC; actives raise or lower the signal
Outline: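 Dose chemical onto LPS-driven HUVEC/PBMC co-culture; after 24 h, run ELISA for E-selectin; fit up- and down-going responses relative to DMSO control.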

[18] = read-out: Interleukin-8 (IL8), CXCL8 (gene 3576); assay: BSK_LPS_IL8: BioMAP Diversity Plus: LPS Assay for Interleukin-8 (IL8) Biomarker Activity (AID 2283078); settings: primary human HUVEC with PBMC; actives raise or lower the signal
Outline: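 In this LPS system, chemical-treated human umbilical vein endothelium/PBMC co-cultures were harvested at 24 h for IL-8 ELISA.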

[19] = BSK_LPS_SRB: Viability Assessment in the BioMAP Diversity Plus: LPS Assay (AID 2283079); settings: primary human HUVEC with PBMC;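 further: total protein by sulforhodamine B absorbance as a cytotoxicity measure; measured one day after compound addition; fitted in both directions against DMSO so loss or gain of signal counts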
Outline: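 Cytotoxicity endpoint in human endothelial–PBMC co-culture: 24 h exposure, then SRB (0.1%) staining, 560 nm read.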

[20] = read-out: Transforming growth factor beta 1 (TGFb1), TGFB1 (gene 7040); assay: BSK_KF3CT_TGFb1: BioMAP Diversity Plus: KF3CT Assay for Transforming growth factor beta 1 (TGFb1) Biomarker Activity (AID 2283072); settings: primary human keratinocytes with fibroblasts; actives raise or lower the signal
Outline: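 Human keratinocyte/foreskin fibroblast co-culture; TGF-b1 measured by ELISA 24 h after dosing, fitted bidirectionally versus DMSO. Cytotoxicity checked in parallel cultures by total protein (SRB staining, 560 nm).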

Sequence of E-selectin (Homo sapiens) (P16581 whole entry, looked up): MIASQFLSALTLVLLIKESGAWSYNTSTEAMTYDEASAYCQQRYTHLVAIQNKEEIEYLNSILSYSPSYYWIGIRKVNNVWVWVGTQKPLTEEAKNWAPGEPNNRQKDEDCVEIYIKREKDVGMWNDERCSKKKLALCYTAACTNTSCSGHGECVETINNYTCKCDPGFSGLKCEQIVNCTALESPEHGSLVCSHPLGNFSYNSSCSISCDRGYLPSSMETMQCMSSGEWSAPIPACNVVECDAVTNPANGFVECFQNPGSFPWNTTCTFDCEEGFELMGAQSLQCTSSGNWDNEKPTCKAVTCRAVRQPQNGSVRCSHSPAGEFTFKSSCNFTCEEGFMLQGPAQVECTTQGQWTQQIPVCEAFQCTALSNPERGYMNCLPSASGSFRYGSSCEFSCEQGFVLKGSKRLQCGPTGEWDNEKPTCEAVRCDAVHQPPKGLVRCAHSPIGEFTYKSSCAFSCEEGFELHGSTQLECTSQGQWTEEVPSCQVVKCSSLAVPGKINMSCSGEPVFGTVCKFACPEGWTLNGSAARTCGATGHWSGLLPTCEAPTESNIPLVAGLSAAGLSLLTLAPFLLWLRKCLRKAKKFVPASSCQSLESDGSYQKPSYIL

Structure (SMILES): Cc1ccccc1CO[C@@H]1C[C@@]2(C(C)C)CC[C@]1(C)O2
- outcome [1]: inactive
- outcome [2]: inactive
- outcome [3]: inactive
- outcome [4]: inactive
- outcome [5]: inactive
- outcome [6]: inactive
- outcome [7]: inactive
- outcome [8]: inactive
- outcome [9]: inactive
- outcome [10]: inactive
- outcome [11]: inactive
- outcome [12]: inactive
- outcome [13]: inactive
- outcome [14]: inactive
- outcome [15]: inactive
- outcome [16]: inactive
- outcome [17]: inactive
- outcome [18]: inactive
- outcome [19]: inactive

Structure (SMILES): ClC(Cl)=C(c1ccc(Cl)cc1)c1ccc(Cl)cc1
- AC50 [1]: 20 µM (active)
- AC50 [3]: 30 µM (active)
- AC50 [4]: 27.8 µM (active)
- AC50 [5]: 31.6 µM (active)
- AC50 [6]: 14.1 µM (active)
- AC50 [7]: 16.6 µM (active)
- AC50 [8]: 20 µM (active)
- AC50 [9]: 30.2 µM (active)
- AC50 [10]: 27.9 µM (active)
- AC50 [11]: 27.9 µM (active)
- AC50 [12]: 27 µM (active)
- AC50 [20]: 32.6 µM (active)
- AC50 [13]: 20 µM (active)
- AC50 [14]: 20 µM (active)
- AC50 [15]: 38.7 µM (active)
- AC50 [16]: 29.8 µM (active)
- AC50 [17]: 30.6 µM (active)
- AC50 [18]: 32.1 µM (active)
